The results in this text go back to PubChem BioAssay (NCI).

This is part of a sample that, as a whole, favours compounds with a hit. Of some 83,000 tested, about 20% had one in any assay.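 How to read the values: 0–100, growth inhibition (40 = 60% inhibited); 0, no net growth; -100 to 0, cell death (-40 = 40% of starting cells died; -100 = all dead).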 A number with no mark means an inactive call. The source made the active and inactive calls. The calls were made as follows: active = growth percent below 10; inactive = the rest.

Common to all, as to test: NCI-60 one-dose screen, 48 h (100 = growth as untreated, 0 = no growth, -100 = all killed)
What all share (conditions): 10 µM unless noted

The subject of test [1] is BT-549 breast.
Test [2] relates to MDA-MB-435 melanoma.
In test [3] the test system is SW-620 colon.
Test [4] has as its system MCF7 breast.
The subject of test [5] is HCT-116 colon.
The subject of test [6] is HCC-2998 colon.
Test [7] has as its system KM12 colon.

On to `Cc1ccc(Sc2nnc(/N=C3\C(=O)Nc4ccccc43)s2)cc1`, for which the growth in test [1] is 116%; in test [2] it was 103%; in test [3], 96.2%; in test [4], 101%; in test [5], 104%; in test [6] it was 116%. Besides, the growth in test [7] was 98.1%.
Regarding `O=S(=O)(Nc1cc(Br)c(O)c2ccccc12)c1ccc(F)cc1`, the growth was 100% in test [1]; -90.4% (active) in test [2]; 104% in test [3]; 49.1% in test [4]; 51% in test [5]; 97.8% in test [6]. Also, in test [7], the growth is 86.4%.
For `Cc1cc(Cl)ccc1Nc1nc(C(F)(F)F)ccc1C(=O)N/N=C/c1ccc([N+](=O)[O-])cc1`, the growth in test [1] is 6.01% (active); in test [2], 6.79% (active); in test [3], 93.4%; in test [4], -47.7% (active); in test [5] it was 6.32% (active); in test [7], -20.6% (active).
`O=[N+]([O-])/C(=C/C=C/c1ccccc1)c1ccccc1`: the growth is 103% in test [1]; 70.6% in test [2]; 5.75% (active) in test [3]; 23.5% in test [4]; -5.29% (active) in test [5]; 38.8% in test [7].
With `CCOC(=O)C(=Cc1cccc(Cl)c1)C(=O)OCC`, the growth in test [1] was 42.6%; in test [2], 6.41% (active); in test [3], -46.6% (active); in test [4], 8.93% (active); in test [5] it was -47.5% (active); in test [6] it was 77.1%. In test [7], the growth is 18%.
Regarding `O=C(Nc1cccc([N+](=O)[O-])c1)c1cc2ccccc2cc1O`, the growth was -7.42% (active) in test [1]; -1.29% (active) in test [2]; 6.15% (active) in test [3]; -4.92% (active) in test [4]; 7.4% (active) in test [5]; -10.3% (active) in test [7].
For the molecule `COc1ccc(C(=O)Nc2ncc(Cc3cccc(Cl)c3)s2)cc1OC`, the growth in test [1] was 50.7%; in test [2] it was 0.543% (active); in test [3] it was 27.4%; in test [4], 11%; in test [5] it was 27.2%; in test [6], 16.9%. Also, the growth in test [7] is 18%.
In the case of `O=C(CSc1nnc2n1S(=O)(=O)c1ccccc1N2c1ccccc1)Nc1nc2ccc(F)cc2s1`, the growth in test [1] was 97.1%; in test [2], 101%; in test [3], 109%; in test [4], 93.5%; in test [5] it was 93.5%; in test [6] it was 95.6%. For the same molecule, in test [7], the growth is 108%.
As to `O=C(/C=C(/C=C/c1cccc2[nH]ccc12)OB(F)F)/C=C/c1cccc2[nH]ccc12`, the growth in test [1] was -19.5% (active); in test [2] it was -34.4% (active); in test [3], 1.96% (active); in test [4], 4.29% (active); in test [5], -84.7% (active); in test [7], -17.3% (active).
Take `CCCCCOc1ccc(C(=O)/C(Br)=C/C(=O)O)cc1`: the growth is 110% in test [1]; 104% in test [2]; 111% in test [3]; 91.7% in test [4]; 89.2% in test [5]; 107% in test [7].
On to `Cc1cc(N)c2cc(NC(=O)/C=C\c3ccccc3Cl)ccc2n1`, for which the growth in test [1] was -72.8% (active); in test [2] it was -80.5% (active); in test [3], -91.2% (active); in test [4], -82.4% (active); in test [5], -73% (active); in test [7] it was -83.8% (active).
Regarding `COC(=O)c1n[nH]c2ccc3nc(-c4cn[nH]c4C(F)(F)F)c4c(c3c12)CCCC4`, the growth in test [1] is 35.5%; in test [2] it was 39.3%; in test [3], 28.3%; in test [4] it was 53%; in test [5] it was 22.9%; in test [6], 15.7%. The growth in test [7] was 26.8%.
For `Oc1c(Cl)cc(Cl)c2ccc(Cn3cc(-c4cc(C(F)(F)F)cc(C(F)(F)F)c4)nn3)nc12`, the growth in test [1] is 66%; in test [2], 43.5%; in test [3] it was 4.61% (active); in test [4], 21.2%; in test [5] it was 1.78% (active); in test [6] it was 101%. Besides, the growth in test [7] is 102%.
As to `CN(CCn1sc(=O)n(Cc2ccccc2)c1=O)Cc1ccc2c(Cl)cc(Cl)c(O)c2n1`, the growth was 70.5% in test [1]; 55.8% in test [2]; 22.7% in test [3]; 29.9% in test [4]; 19% in test [5]; 52.2% in test [6]. Moreover, in test [7], the growth was 37.1%.
For the molecule `COc1ccc(-c2nc(SCC(C)C)nc(N/N=C\c3ccc(F)cc3)c2C#N)cc1`, the growth in test [1] is 89.9%; in test [2], 92.5%; in test [3], 67.9%; in test [4], 81.2%; in test [5], 60%; in test [6] it was 104%. For the same molecule, the growth in test [7] is 97.4%.
For `COc1ccc(OC)c(C(=O)/C=C/c2cc3c(c(OC)c2OC)OCO3)c1`, the growth was 65.6% in test [1]; 63.2% in test [2]; 68.8% in test [3]; 31.4% in test [4]; 43.6% in test [5]; 86.3% in test [6]. Also, the growth in test [7] was 55%.
Turning to `CCCCCCCCCCCCCCCCCCOc1ccccc1CC(=O)NCC[N+]1(C)CCCC1`, the growth in test [1] is 67.2%; in test [2], 67.4%; in test [3], 64.7%; in test [4] it was 53.1%; in test [5], 55.9%; in test [6], 32.7%. Also, the growth in test [7] is 18.9%.
On to `O=S(=O)(NCCNc1nccc(-c2c(-c3cccc(F)c3)nc3occn23)n1)c1ccc(Br)cc1`, for which the growth was 103% in test [1]; 68.5% in test [2]; 91.8% in test [3]; 69.1% in test [5]; 106% in test [6]; 88.9% in test [7].
On to `O=C(Cc1ccccc1)Nc1nc(O)c(/C=C2\C(=O)C=Cc3ccccc32)s1`, for which the growth in test [1] is 98.9%; in test [2] it was 101%; in test [3] it was 95.7%; in test [4], 101%; in test [5], 90.1%; in test [6], 110%. In test [7], the growth was 106%.
